Laboratory results published in the supplement of paper PMC8975748.
Counter-ions that a name gives are not always drawn.

Test system: Saccharomyces cerevisiae BY4741 SeMeCo community
Assay: z-score of subpopulation abundance vs DMSO median, subpopulation auxotrophic for UM; higher = larger share of this subpopulation than in DMSO controls
Conditions: 10 µM; 24 h; SM minimal medium; subpopulation (auxotrophy): UM
Procedure: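 Fluorescent four-plasmid SeMeCo (self-establishing metabolically cooperating S. cerevisiae BY4741 community; plasmids pH-mRuby2, pL-mWasabi, pU-eCFP, pM-TagRFP657) was grown 24 h in minimal SM medium with each Selleck FDA-approved drug at 10 µM in 384-well plates. Cells were fixed and imaged by high-content confocal microscopy. For each auxotrophic subpopulation (and the prototroph), a z-score gives the deviation from the DMSO vehicle-control population median.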

Structure (SMILES)	z-score of subpopulation abundance
C=CC[C@]1(O)CC[C@H]2[C@@H]3CCC4=CC(=O)CCC4=C3C=C[C@@]21C [Altrenogest]	-0.72
CN1[C@@H]2CC[C@H]1C[C@@H](OC(=O)[C@H](CO)c1ccccc1)C2 [Hyoscyamine]	-0.14
CN1[C@@H]2CC[C@H]1C[C@@H](OC(=O)C(CO)c1ccccc1)C2 (some centres undefined) [Atropine sulfate monohydrate]	0.69
N[C@@H]1C[C@H]1c1ccccc1 [Tranylcypromine (2-PCPA) HCl]	-0.34
CC[N+](C)(CC)CCOC(=O)C(O)(c1ccccc1)c1ccccc1 [Methylbenactyzine Bromide]	-0.66
O=c1[nH]c2ccccc2n1CCCN1CCC(n2c(=O)[nH]c3cc(Cl)ccc32)CC1 [Domperidone]	0.56
CC1(C)SC2C(N)C(=O)N2C1C(=O)O (centres undefined) [6-Aminopenicillanic acid]	0.97
Nc1nc(N)nc(NC2CC2)n1 [Cyromazine]	0.57
COC(=O)C1=CCCN(C)C1 [Arecoline HBr]	0.61
CC[C@H]1[C@@H]2C[C@H]3[C@@H]4N(C)c5ccccc5[C@]45C[C@@H]([C@@H]2[C@H]5O)N3[C@@H]1O [Ajmaline]	-0.04
NCCc1c[nH]c2ccc(O)cc12 [Serotonin HCl]	-0.02
CC[C@@H](C(N)=O)N1CCCC1=O [Levetiracetam]	-0.62
CC(C)N(CCC(C(N)=O)(c1ccccc1)c1ccccn1)C(C)C (centres undefined) [Disopyramide]	-0.64
COc1ccc2c(c1)[C@]13CCCC[C@@H]1[C@H](C2)N(C)CC3 [Dextromethorphan hydrobromide hydrate]	-0.52
CN[C@@H]1[C@@H](O)[C@@H](O[C@@H]2[C@@H](O)[C@H](O[C@H]3O[C@H]([C@@H](C)O)[C@@H](O)[C@H](O)[C@H]3N)[C@@H](N)C[C@H]2N)OC[C@]1(C)O [Geneticin (G418 Sulfate)]	-0.56
CC(NC(C)(C)C)C(=O)c1cccc(Cl)c1 (centres undefined) [Amfebutamone (Bupropion) HCl]	-0.25
CCN(CC)CCOC(=O)C(O)(c1ccccc1)c1ccccc1 [Benactyzine hydrochloride]	0.21

Structure (SMILES)	z-score of subpopulation abundance
CN(C)[C@@H]1C(=O)C(C(N)=O)=C(O)[C@@]2(O)C(=O)C3=C(O)c4c(O)cccc4[C@@](C)(O)[C@H]3[C@H](O)[C@@H]12 [Oxytetracycline (Terramycin)]	-0.17
CCCN1C[C@H](CSC)C[C@@H]2c3cccc4[nH]cc(c34)C[C@H]21 [Pergolide Mesylate]	-0.77
Nc1ccncc1 [4-Aminopyridine]	-0.05
C=CCN1C[C@H](C(=O)N(CCCN(C)C)C(=O)NCC)C[C@@H]2c3cccc4[nH]cc(c34)C[C@H]21 [Cabergoline]	-0.17
C=C[C@H]1CN2CC[C@H]1C[C@H]2[C@H](O)c1ccnc2ccccc12 [Cinchonidine]	0.45
COc1ccc(C=O)cc1 [p-Anisaldehyde]	-0.71
NCC(O)c1ccc(O)cc1 (racemic) [(+,-)-Octopamine HCl]	-0.79
CC(C)(O)C(Cl)(Cl)Cl [Chlorobutanol]	0.14
O=C(O[C@H]1C[N+]2(CCCOc3ccccc3)CCC1CC2)C(O)(c1cccs1)c1cccs1 [Aclidinium Bromide]	0.73
C[CH2][Hg][S]c1ccccc1C(=O)[O-].[Na+] [Thimerosal]	6.06
CCN1CC2(OC(=O)c3ccccc3NC(C)=O)CCC(OC)C34C1C(CC23)C1(O)CC(OC)C2CC4C1(O)C2OC (centres undefined) [Lappaconitine]	0.23
CN(C)C(=O)Oc1cccc([N+](C)(C)C)c1 [Neostigmine Bromide]	-0.71
CCOC(=O)Nc1ccc(NCc2ccc(F)cc2)cc1N [Retigabine]	-1.09
O=[N+]([O-])C(Br)(CO)CO [Bronopol]	-0.1
CCC1=C[C@H]2CN3CCc4c([nH]c5ccccc45)[C@](C(=O)OC)(C2)[C@H]13 [Catharanthine]	0.1
CCN(C)C(=O)Oc1cccc([C@H](C)N(C)C)c1 [Rivastigmine]	0.75
Cc1cc(C(C#N)c2ccc(Cl)cc2)c(Cl)cc1NC(=O)c1cc(I)cc(I)c1O (centres undefined) [Closantel]	-0.03
